The whole screen tested about 2,000 compounds, of which about 110 (5.5%) showed an effect of 50% or more. The entries come from a sample that favours strong results as a whole.

The values that follow come from ChEMBL document CHEMBL5606460, “ASAP - DENV-2 NS2B-NS3 protease fluorescence single point” (2024).

This test concerns the target Genome polyprotein (dengue virus type 2) (UniProt P29990).
[1] abbreviates: Thailand/16681/1984, Concentration 25.0 uM, Number of replicates 1.0.

Usually inhibition stands for the drop in the measured response relative to a control, in per cent. On to `N#Cc1cccc(NC(=O)[C@@H](NC(=O)c2ccc(Oc3ccc(C(F)(F)F)cc3)cc2)c2ccc(OCc3ccccc3)cc2)c1`, for which the inhibition (Thailand/16681/1984, Concentration 49.5 uM, Number of replicates 2.0, Standard deviation 0.9263674997821656 %) was -5.09%; the inhibition (Thailand/16681/1984, Concentration 99.01 uM, Number of replicates 2.0, Standard deviation 0.4269393146330484 %) was -4.04%; the inhibition (Thailand/16681/1984, Concentration 198.0 uM, Number of replicates 2.0, Standard deviation 0.9636779131327375 %) was -5.31%.
For `CN(C)Cc1cc(C(=O)Nc2cc(Cl)cc(C(=O)NC(C)(C)CO)c2)ccn1`, the inhibition (Thailand/16681/1984, Concentration 49.5 uM, Number of replicates 2.0, Standard deviation 0.8373879793632091 %) was -0.805%; the inhibition (Thailand/16681/1984, Concentration 99.01 uM, Number of replicates 2.0, Standard deviation 1.3878191722501325 %) was -0.768%; the inhibition (Thailand/16681/1984, Concentration 198.0 uM, Number of replicates 2.0, Standard deviation 1.150645337077672 %) is -0.077%.
For `O=C(/C=C/c1ccccc1)C(=O)N1CCN(CCc2ccccc2)CC1`, the inhibition reads like this: (Thailand/16681/1984, Concentration 49.5 uM, Number of replicates 2.0, Standard deviation 1.1058163895680901 %) -0.075%; (Thailand/16681/1984, Concentration 99.01 uM, Number of replicates 2.0, Standard deviation 1.051850300329286 %) 3.22%; (Thailand/16681/1984, Concentration 198.0 uM, Number of replicates 2.0, Standard deviation 0.9821847629012651 %) 9.52%.
Turning to `CN(C)c1ccc(/C=C/C(=O)C(=O)N2CCOCC2)cc1`, the inhibition is, setting by setting: (Thailand/16681/1984, Concentration 49.5 uM, Number of replicates 2.0, Standard deviation 1.4993650320557768 %) 37.9%; (Thailand/16681/1984, Concentration 99.01 uM, Number of replicates 2.0, Standard deviation 1.3662996762867583 %) 59.5%; (Thailand/16681/1984, Concentration 198.0 uM, Number of replicates 2.0, Standard deviation 0.7538742729933879 %) 78.8%.
In the case of `O=Cc1ccc(N2CCC(C(=O)N3CCOCC3)CC2)cc1`, the inhibition under setting [1] was 13.3%.
As to `O=Cc1ccc(N2CCC(C(=O)N3CCN(CCc4ccccc4)CC3)CC2)cc1`, the inhibition under setting [1] worked out at 33%.
`CC(=O)N1CCC(N(C)C(=O)C2CCN(c3ccc(C=O)cc3)CC2)CC1`: the inhibition under setting [1] is 10.9%.
On to `CN(Cc1ccc(N2CCOCC2)cc1)C(=O)C1CCN(c2ccc(C=O)cc2)CC1`, for which the inhibition under setting [1] was 13.2%.
In the case of `O=C(/C=C/c1ccc(N2CCNCC2)cc1)C(=O)N1CCOCC1`, the inhibition (Thailand/16681/1984, Concentration 49.5 uM, Number of replicates 2.0, Standard deviation 1.4144964098734516 %) was found to be 1.52%; the inhibition (Thailand/16681/1984, Concentration 99.01 uM, Number of replicates 2.0, Standard deviation 0.4568300281843685 %) was found to be 5.18%; the inhibition (Thailand/16681/1984, Concentration 198.0 uM, Number of replicates 2.0, Standard deviation 1.1436463049734074 %) came out at 13.3%.
Turning to `NCc1ccc(/C=C/C(=O)C(=O)N2CCOCC2)cc1`, the inhibition by setting is: (Thailand/16681/1984, Concentration 49.5 uM, Number of replicates 2.0, Standard deviation 0.4887874545992688 %) 28.7%; (Thailand/16681/1984, Concentration 99.01 uM, Number of replicates 2.0, Standard deviation 0.17235835687354284 %) 48.5%; (Thailand/16681/1984, Concentration 198.0 uM, Number of replicates 2.0, Standard deviation 0.3206181572929207 %) 70.2%.
Consider `Nc1ccc(/C=C/C(=O)C(=O)N2CCN(CCc3ccccc3)CC2)cc1`, for which the inhibition (Thailand/16681/1984, Concentration 49.5 uM, Number of replicates 2.0, Standard deviation 0.14046836541625998 %) is 23.4%; the inhibition (Thailand/16681/1984, Concentration 99.01 uM, Number of replicates 2.0, Standard deviation 0.26272659487750905 %) was determined as 40.1%; the inhibition (Thailand/16681/1984, Concentration 198.0 uM, Number of replicates 2.0, Standard deviation 0.8058693227147314 %) is 60.1%.
For `CNC(=O)c1cc(Cl)ccc1NS(=O)(=O)c1[nH]ncc1C(=O)OC`, the inhibition (Thailand/16681/1984, Concentration 49.5 uM, Number of replicates 2.0, Standard deviation 1.242021000664882 %) was -1.06%; the inhibition (Thailand/16681/1984, Concentration 99.01 uM, Number of replicates 2.0, Standard deviation 0.08117786480507469 %) was 0.923%; the inhibition (Thailand/16681/1984, Concentration 198.0 uM, Number of replicates 2.0, Standard deviation 0.003820190349027435 %) was 2.41%.
Consider `COc1cc(Cl)c(C)cc1NC(=O)C1CCN(c2ccc(C=O)cc2)CC1`, for which the inhibition under setting [1] is 13.9%.
Still for that read-out and setting: the same measure for `CC(C)(CNC(=O)C1CCN(c2ccc(C=O)cc2)CC1)c1cccc(Cl)c1`: 10.4%.
Regarding `N[C@H]1C[C@H](CNC(=O)[C@@H](NC(=O)OCc2ccccc2)c2ccc(OCc3ccccc3)cc2)C1`, the inhibition is -7.81% (Thailand/16681/1984, Concentration 49.5 uM, Number of replicates 2.0, Standard deviation 4.035148717327061 %); -5.23% (Thailand/16681/1984, Concentration 99.01 uM, Number of replicates 2.0, Standard deviation 3.6381547385610027 %); 9.08% (Thailand/16681/1984, Concentration 198.0 uM, Number of replicates 2.0, Standard deviation 2.7035240962471856 %).
With `O=Cc1ccc(N2CCC(C(=O)NC3C4CC5CC(C4)CC3C5)CC2)cc1` (configuration not stated), the inhibition under setting [1] stood at 6.37%.
Take `CN(Cc1cccc2ccccc12)C(=O)C1CCN(c2ccc(C=O)cc2)CC1`: under setting [1], the inhibition came out at 11.3%.
`Cc1c(C2CCNCC2)cnn1Cc1nnc(-c2ccccc2)o1`: the inhibition by setting is: (Thailand/16681/1984, Concentration 49.5 uM, Number of replicates 2.0, Standard deviation 2.3622904402078886 %) -2.18%; (Thailand/16681/1984, Concentration 99.01 uM, Number of replicates 2.0, Standard deviation 1.8884466143634908 %) -1.86%; (Thailand/16681/1984, Concentration 198.0 uM, Number of replicates 2.0, Standard deviation 1.0159128732525171 %) -0.491%.
`Cc1cccc(NC(=O)CNC(=O)C2CCN(c3ccc(C=O)cc3)CC2)c1C`: the inhibition under setting [1] was determined as 13%.
Consider `Cc1cc(CO)c2cccc(NC(=O)CCN)c2n1`, for which the inhibition turned out to be 28.7% (Thailand/16681/1984, Concentration 49.95 uM, Number of replicates 2.0, Standard deviation 0.675365146636023 %) and 91.2% (Thailand/16681/1984, Concentration 99.9 uM, Number of replicates 2.0, Standard deviation 0.4014376052982588 %).
On to `Cc1cc(CO)c2cccc(NC(=O)[C@@H](N)CC(N)=O)c2n1`, for which the inhibition is, setting by setting: (Thailand/16681/1984, Concentration 49.95 uM, Number of replicates 2.0, Standard deviation 1.8295341709834483 %) -3.67%; (Thailand/16681/1984, Concentration 99.9 uM, Number of replicates 2.0, Standard deviation 6.049352845396267 %) -1.2%.
Consider `Cc1cc(CO)c2cccc(Nc3cc(O)[nH]n3)c2n1`, for which the inhibition was 32.3% (Thailand/16681/1984, Concentration 49.95 uM, Number of replicates 2.0, Standard deviation 1.1262325758678584 %) and 51.5% (Thailand/16681/1984, Concentration 99.9 uM, Number of replicates 2.0, Standard deviation 0.556697154318326 %).
For the compound `Cc1cc(Cl)c2cccc(NC(=O)CCN)c2n1`, the inhibition is, setting by setting: (Thailand/16681/1984, Concentration 49.95 uM, Number of replicates 2.0, Standard deviation 0.0008200090846279543 %) 99.2%; (Thailand/16681/1984, Concentration 99.9 uM, Number of replicates 2.0, Standard deviation 0.04112992935002318 %) 98.9%.
